# PubChem BioAssay (NCI)
# Several values for one entry are separate records, joined by “and”; a condition that tells them apart may be missing. Equal values may be shown once. The panel holds about 83,000 compounds, 20% with a hit somewhere; the sample as a whole holds those more often.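 Values shown are percent growth following 48 h exposure of cells in 96-well plates to a single concentration of compound; below 10 was considered active.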 Activity calls are given as the source filed them.
# How the values were obtained:
# Assay in all cases: NCI-60 one-dose screen, 48 h (100 = growth as untreated, 0 = no growth, -100 = all killed)
# Conditions in all cases: 10 µM unless noted
# SR leukemia = system: SR leukemia
# RPMI-8226 leukemia = system: RPMI-8226 leukemia
# OVCAR-8 ovarian = system: OVCAR-8 ovarian
# OVCAR-4 ovarian = system: OVCAR-4 ovarian
# SK-OV-3 ovarian = system: SK-OV-3 ovarian
# IGROV1 ovarian = system: IGROV1 ovarian
# OVCAR-3 ovarian = system: OVCAR-3 ovarian
# HS 578T breast = system: HS 578T breast
# NCI/ADR-RES ovarian = system: NCI/ADR-RES ovarian
# OVCAR-5 ovarian = system: OVCAR-5 ovarian
SMILES,growth (SR leukemia),growth (RPMI-8226 leukemia),growth (OVCAR-8 ovarian),growth (OVCAR-4 ovarian),growth (SK-OV-3 ovarian),growth (IGROV1 ovarian),growth (OVCAR-3 ovarian),growth (HS 578T breast),growth (NCI/ADR-RES ovarian),growth (OVCAR-5 ovarian)
CC1CCC2(C(=O)O)CCC3(C)C(=CCC4C5(C)CCC(O)C(C)(C)C5CCC43C)C2C1C (stereo not drawn),39.3% (inactive) and 46.8% (inactive),48.5% (inactive) and 83.4% (inactive),93.3% (inactive),59.3% (inactive) and 84.2% (inactive),91.6% (inactive) and 104% (inactive),96.7% (inactive) and 105% (inactive),56% (inactive) and 101% (inactive),-49% (active) and 63.1% (inactive),16.5% (inactive) and 97.3% (inactive),
CC1CCC(C(C)C)C(NNC(N)=O)C1 (stereo not drawn),100% (inactive),98.5% (inactive),100% (inactive),111% (inactive),109% (inactive),110% (inactive),103% (inactive),91.6% (inactive),105% (inactive),
COc1ccc(N/C=C/C2=[N+](C)c3ccccc3C2(C)C)c(OC)c1,101% (inactive),81.6% (inactive),93.6% (inactive),91.7% (inactive),90.7% (inactive),106% (inactive),93.6% (inactive),99.9% (inactive),92.8% (inactive),
O=C1c2c(O)ccc(O)c2C(=O)c2c(NCCNCCO)ccc(NCCNCCO)c21,-12.7% (active),-21.8% (active) and -30.9% (active),-41.6% (active),-39.7% (active),-23.4% (active) and -35.4% (active),-10.4% (active) and -56.7% (active),-50.5% (active) and -31.7% (active),-22.8% (active),39.1% (inactive) and -9.1% (active),
N#CC(C#N)N=Nc1ccc(Cl)cc1,53.7% (inactive),,62.1% (inactive),10.1% (inactive),45.8% (inactive),69.4% (inactive),15.2% (inactive),81.8% (inactive),72.2% (inactive),72.6% (inactive)
Cn1cnc([N+](=O)[O-])c1Sc1ncn[nH]1,126% (inactive),,73.8% (inactive),95.5% (inactive),115% (inactive),105% (inactive),119% (inactive),119% (inactive),119% (inactive),116% (inactive)
CC(C)C(C)(C)c1ccc(O)cc1,97.8% (inactive),105% (inactive),106% (inactive),108% (inactive),107% (inactive),111% (inactive),105% (inactive),114% (inactive),113% (inactive),
